From publication PMC12820563, “FoxP3 forms a head-to-head dimer in vivo and stabilizes its multimerization on adjacent microsatellites”
The full ranking holds about 16,000 sequences; the median of “rpm ratio (pull-down/input)” is about 0.94, and the highest 2% start at about 1.7. This is one part of a sample in which the highest values are shown more often than they occur.

The sequences below were run against T1, MBP-FoxP1dN (Mus musculus, UniProt P58462 326-579) (assay: PD-seq (MBP pull-down with sequencing); 20 mM Tris-HCl pH 7.5, 100 mM NaCl, 1.5 mM MgCl2, 0.4 uM protein, 0.1 uM dsDNA library, 30 min, room temperature, amylose pull-down; high values mean tight binding). Details: protein: recombinant; tags: His6-MBP; chain copies: 2; dsDNA, one strand shown.
T1 sequence: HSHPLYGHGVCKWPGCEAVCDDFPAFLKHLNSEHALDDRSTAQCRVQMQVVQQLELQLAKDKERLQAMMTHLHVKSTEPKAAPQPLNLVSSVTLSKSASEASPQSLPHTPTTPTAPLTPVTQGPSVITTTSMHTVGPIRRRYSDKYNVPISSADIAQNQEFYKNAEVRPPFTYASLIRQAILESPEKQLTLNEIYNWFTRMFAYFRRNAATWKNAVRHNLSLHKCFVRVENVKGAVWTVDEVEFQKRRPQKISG
How it was run: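 Binding is the reads-per-million enrichment of pull-down relative to input, pooled across replicates. For this, 0.4 µM His6-MBP-tagged mouse FoxP3 or FoxP1 fragment lacking the N-terminus, made in E. coli, was incubated with 0.1 µM Klenow-filled double-stranded degenerate DNA library for 30 min at room temperature in Tris pH 7.5 buffer with NaCl and MgCl2. Complexes bound to amylose resin were washed three times before proteinase K released the DNA for PCR barcoding and Illumina sequencing.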
In the case of “GATGATTGTTCTCCCAGCTGATGAATTACTTCGATCGAGTAAACAAATTTTCCTAATCTTTCTGTTCAAGCGCCATCTAC”, the binding signal was 1.01 RPM ratio (pull-down/input). “GATGATTGTTCTCCCAGCTGATGAATTTCTGTATTCGAGTAAACAAATTTTCCTAATCTTTCTGTTCAAGCGCCATCTAC” was tested, and the binding signal was 1.3 RPM ratio (pull-down/input). In the case of “GATGATTGTTCTCCCAGCTGATGAATTGCATCTTTCGAGTAAACAAATTTTCCTAATCTTTCTGTTCAAGCGCCATCTAC”, the binding signal was 1.83 RPM ratio (pull-down/input). With “GATGATTGTTCTCCCAGCTGATGAATTAGACATATCGAGTAAACAAATTTTCCTAATCTTTCTGTTCAAGCGCCATCTAC” the binding signal was 1.06 RPM ratio (pull-down/input). “GATGATTGTTCTCCCAGCTGATGAATTGAATCTGTCGAGTAAACAAATTTTCCTAATCTTTCTGTTCAAGCGCCATCTAC” was tested, and the binding signal was 0.897 RPM ratio (pull-down/input). With “GATGATTGTTCTCCCAGCTGATGAATTATCTGATTCGAGTAAACAAATTTTCCTAATCTTTCTGTTCAAGCGCCATCTAC” the binding signal was 0.984 RPM ratio (pull-down/input). For “GATGATTGTTCTCCCAGCTGATGAATTCTTAGTATCGAGTAAACAAATTTTCCTAATCTTTCTGTTCAAGCGCCATCTAC”, the binding signal was 0.963 RPM ratio (pull-down/input). “GATGATTGTTCTCCCAGCTGATGAATTTATCAGATCGAGTAAACAAATTTTCCTAATCTTTCTGTTCAAGCGCCATCTAC” was tested, and the binding signal was 1.03 RPM ratio (pull-down/input). “GATGATTGTTCTCCCAGCTGATGAATTAGAAAGGTCGAGTAAACAAATTTTCCTAATCTTTCTGTTCAAGCGCCATCTAC” was tested, and the binding signal was 0.826 RPM ratio (pull-down/input). With “GATGATTGTTCTCCCAGCTGATGAATTTCTATTATCGAGTAAACAAATTTTCCTAATCTTTCTGTTCAAGCGCCATCTAC” the binding signal was 1.48 RPM ratio (pull-down/input). “GATGATTGTTCTCCCAGCTGATGAATTTCGTTAATCGAGTAAACAAATTTTCCTAATCTTTCTGTTCAAGCGCCATCTAC” was tested, and the binding signal was 0.996 RPM ratio (pull-down/input). For “GATGATTGTTCTCCCAGCTGATGAATTTATTTAGTCGAGTAAACAAATTTTCCTAATCTTTCTGTTCAAGCGCCATCTAC”, the binding signal was 1.76 RPM ratio (pull-down/input). In the case of “GATGATTGTTCTCCCAGCTGATGAATTCGCGTATTCGAGTAAACAAATTTTCCTAATCTTTCTGTTCAAGCGCCATCTAC”, the binding signal was 0.979 RPM ratio (pull-down/input). With “GATGATTGTTCTCCCAGCTGATGAATTCCCGATGTCGAGTAAACAAATTTTCCTAATCTTTCTGTTCAAGCGCCATCTAC” the binding signal was 0.877 RPM ratio (pull-down/input). “GATGATTGTTCTCCCAGCTGATGAATTTGTATTTTCGAGTAAACAAATTTTCCTAATCTTTCTGTTCAAGCGCCATCTAC” was tested, and the binding signal was 2.62 RPM ratio (pull-down/input). In the case of “GATGATTGTTCTCCCAGCTGATGAATTGGGTGCTTCGAGTAAACAAATTTTCCTAATCTTTCTGTTCAAGCGCCATCTAC”, the binding signal was 0.861 RPM ratio (pull-down/input). For “GATGATTGTTCTCCCAGCTGATGAATTGTTTAGTTCGAGTAAACAAATTTTCCTAATCTTTCTGTTCAAGCGCCATCTAC”, the binding signal was 1.94 RPM ratio (pull-down/input). With “GATGATTGTTCTCCCAGCTGATGAATTAGATTGCTCGAGTAAACAAATTTTCCTAATCTTTCTGTTCAAGCGCCATCTAC” the binding signal was 0.987 RPM ratio (pull-down/input). For “GATGATTGTTCTCCCAGCTGATGAATTGTAGTGCTCGAGTAAACAAATTTTCCTAATCTTTCTGTTCAAGCGCCATCTAC”, the binding signal was 1.04 RPM ratio (pull-down/input). For “GATGATTGTTCTCCCAGCTGATGAATTTCTGTGGTCGAGTAAACAAATTTTCCTAATCTTTCTGTTCAAGCGCCATCTAC”, the binding signal was 0.924 RPM ratio (pull-down/input). In the case of “GATGATTGTTCTCCCAGCTGATGAATTCTTTGTCTCGAGTAAACAAATTTTCCTAATCTTTCTGTTCAAGCGCCATCTAC”, the binding signal was 0.931 RPM ratio (pull-down/input). In the case of “GATGATTGTTCTCCCAGCTGATGAATTGTCTTATTCGAGTAAACAAATTTTCCTAATCTTTCTGTTCAAGCGCCATCTAC”, the binding signal was 1.18 RPM ratio (pull-down/input). In the case of “GATGATTGTTCTCCCAGCTGATGAATTATGTTATTCGAGTAAACAAATTTTCCTAATCTTTCTGTTCAAGCGCCATCTAC”, the binding signal was 2.18 RPM ratio (pull-down/input). For “GATGATTGTTCTCCCAGCTGATGAATTCTGTATATCGAGTAAACAAATTTTCCTAATCTTTCTGTTCAAGCGCCATCTAC”, the binding signal was 1.67 RPM ratio (pull-down/input). “GATGATTGTTCTCCCAGCTGATGAATTAGCACCGTCGAGTAAACAAATTTTCCTAATCTTTCTGTTCAAGCGCCATCTAC” was tested, and the binding signal was 0.962 RPM ratio (pull-down/input). With “GATGATTGTTCTCCCAGCTGATGAATTGCGAATATCGAGTAAACAAATTTTCCTAATCTTTCTGTTCAAGCGCCATCTAC” the binding signal was 1.17 RPM ratio (pull-down/input). With “GATGATTGTTCTCCCAGCTGATGAATTCCCCTCTTCGAGTAAACAAATTTTCCTAATCTTTCTGTTCAAGCGCCATCTAC” the binding signal was 0.821 RPM ratio (pull-down/input). For “GATGATTGTTCTCCCAGCTGATGAATTATACAGTTCGAGTAAACAAATTTTCCTAATCTTTCTGTTCAAGCGCCATCTAC”, the binding signal was 1.18 RPM ratio (pull-down/input). In the case of “GATGATTGTTCTCCCAGCTGATGAATTACTATAATCGAGTAAACAAATTTTCCTAATCTTTCTGTTCAAGCGCCATCTAC”, the binding signal was 1.27 RPM ratio (pull-down/input). In the case of “GATGATTGTTCTCCCAGCTGATGAATTATTTGTTTCGAGTAAACAAATTTTCCTAATCTTTCTGTTCAAGCGCCATCTAC”, the binding signal was 2.21 RPM ratio (pull-down/input). In the case of “GATGATTGTTCTCCCAGCTGATGAATTGGTCCCATCGAGTAAACAAATTTTCCTAATCTTTCTGTTCAAGCGCCATCTAC”, the binding signal was 0.976 RPM ratio (pull-down/input). With “GATGATTGTTCTCCCAGCTGATGAATTCTTTATATCGAGTAAACAAATTTTCCTAATCTTTCTGTTCAAGCGCCATCTAC” the binding signal was 1.02 RPM ratio (pull-down/input). For “GATGATTGTTCTCCCAGCTGATGAATTTTGTTTCTCGAGTAAACAAATTTTCCTAATCTTTCTGTTCAAGCGCCATCTAC”, the binding signal was 1.71 RPM ratio (pull-down/input). In the case of “GATGATTGTTCTCCCAGCTGATGAATTGTACTCATCGAGTAAACAAATTTTCCTAATCTTTCTGTTCAAGCGCCATCTAC”, the binding signal was 1.04 RPM ratio (pull-down/input). “GATGATTGTTCTCCCAGCTGATGAATTTTTGATGTCGAGTAAACAAATTTTCCTAATCTTTCTGTTCAAGCGCCATCTAC” was tested, and the binding signal was 1.3 RPM ratio (pull-down/input). “GATGATTGTTCTCCCAGCTGATGAATTTTGCTTATCGAGTAAACAAATTTTCCTAATCTTTCTGTTCAAGCGCCATCTAC” was tested, and the binding signal was 2.09 RPM ratio (pull-down/input). “GATGATTGTTCTCCCAGCTGATGAATTATTAATGTCGAGTAAACAAATTTTCCTAATCTTTCTGTTCAAGCGCCATCTAC” was tested, and the binding signal was 1.35 RPM ratio (pull-down/input). For “GATGATTGTTCTCCCAGCTGATGAATTCTTTTGGTCGAGTAAACAAATTTTCCTAATCTTTCTGTTCAAGCGCCATCTAC”, the binding signal was 1 RPM ratio (pull-down/input). For “GATGATTGTTCTCCCAGCTGATGAATTGTTGGTATCGAGTAAACAAATTTTCCTAATCTTTCTGTTCAAGCGCCATCTAC”, the binding signal was 1.92 RPM ratio (pull-down/input). In the case of “GATGATTGTTCTCCCAGCTGATGAATTGAATTGATCGAGTAAACAAATTTTCCTAATCTTTCTGTTCAAGCGCCATCTAC”, the binding signal was 0.941 RPM ratio (pull-down/input). With “GATGATTGTTCTCCCAGCTGATGAATTCCTTAGATCGAGTAAACAAATTTTCCTAATCTTTCTGTTCAAGCGCCATCTAC” the binding signal was 0.924 RPM ratio (pull-down/input). With “GATGATTGTTCTCCCAGCTGATGAATTGCTCTTATCGAGTAAACAAATTTTCCTAATCTTTCTGTTCAAGCGCCATCTAC” the binding signal was 1.17 RPM ratio (pull-down/input). With “GATGATTGTTCTCCCAGCTGATGAATTCCTATTATCGAGTAAACAAATTTTCCTAATCTTTCTGTTCAAGCGCCATCTAC” the binding signal was 1.33 RPM ratio (pull-down/input). In the case of “GATGATTGTTCTCCCAGCTGATGAATTTGTGTGATCGAGTAAACAAATTTTCCTAATCTTTCTGTTCAAGCGCCATCTAC”, the binding signal was 1.3 RPM ratio (pull-down/input). For “GATGATTGTTCTCCCAGCTGATGAATTACTGATGTCGAGTAAACAAATTTTCCTAATCTTTCTGTTCAAGCGCCATCTAC”, the binding signal was 1.37 RPM ratio (pull-down/input).
